Source: PubChem BioAssay (NCI)
This is part of a sample that, as a whole, favours compounds with a hit. Of some 83,000 tested, about 20% had one in any assay.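 Method: cells in 96-well plates; compound added at one concentration; 48 h incubation; percent growth measured; values under 10 scored active.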

Assays:
Assay in all cases: NCI-60 one-dose screen, 48 h (100 = growth as untreated, 0 = no growth, -100 = all killed)
Settings in all cases: 10 µM unless noted
SK-MEL-2 melanoma = system: SK-MEL-2 melanoma
EKVX NSCLC = system: EKVX NSCLC
SN12C renal = system: SN12C renal
UO-31 renal = system: UO-31 renal
TK-10 renal = system: TK-10 renal
ACHN renal = system: ACHN renal
CAKI-1 renal = system: CAKI-1 renal
A498 renal = system: A498 renal
CCRF-CEM leukemia = system: CCRF-CEM leukemia
MOLT-4 leukemia = system: MOLT-4 leukemia
RPMI-8226 leukemia = system: RPMI-8226 leukemia
OVCAR-8 ovarian = system: OVCAR-8 ovarian
OVCAR-5 ovarian = system: OVCAR-5 ovarian
OVCAR-4 ovarian = system: OVCAR-4 ovarian
SK-OV-3 ovarian = system: SK-OV-3 ovarian
OVCAR-3 ovarian = system: OVCAR-3 ovarian
HS 578T breast = system: HS 578T breast
NCI/ADR-RES ovarian = system: NCI/ADR-RES ovarian
IGROV1 ovarian = system: IGROV1 ovarian
SR leukemia = system: SR leukemia

Measured: growth

CCNC(=O)OCCc1c2ccccc2nc2ccccc12
inactive: SK-MEL-2 melanoma 111% | EKVX NSCLC 115% | SN12C renal 119% | UO-31 renal 92.2% | TK-10 renal 132% | ACHN renal 94.1% | CAKI-1 renal 121% | A498 renal 111% | CCRF-CEM leukemia 73.7% | MOLT-4 leukemia 76.4% | RPMI-8226 leukemia 76.7% | OVCAR-8 ovarian 98% | OVCAR-5 ovarian 111% | OVCAR-4 ovarian 98.1% | SK-OV-3 ovarian 109% | OVCAR-3 ovarian 109% | HS 578T breast 90.2% | NCI/ADR-RES ovarian 119%

C[C@H](CCC[C@H](C)OS(=O)(=O)c1ccccc1)OS(=O)(=O)c1ccccc1
inactive: SK-MEL-2 melanoma 98.8% | EKVX NSCLC 95.2% | SN12C renal 99.3% | UO-31 renal 78.8% | TK-10 renal 103% | ACHN renal 106% | CAKI-1 renal 92.6% | A498 renal 133% | CCRF-CEM leukemia 120% | MOLT-4 leukemia 115% | RPMI-8226 leukemia 121% | OVCAR-8 ovarian 101% | OVCAR-5 ovarian 115% | OVCAR-4 ovarian 103% | IGROV1 ovarian 73% | OVCAR-3 ovarian 109% | HS 578T breast 105% | NCI/ADR-RES ovarian 116%

COc1ccc(Br)c2c1C(=O)CC2
inactive: SK-MEL-2 melanoma 96% | EKVX NSCLC 106% | SN12C renal 91.8% | UO-31 renal 85.4% | TK-10 renal 147% | ACHN renal 114% | CAKI-1 renal 110% | A498 renal 169% | CCRF-CEM leukemia 93.1% | MOLT-4 leukemia 142% | RPMI-8226 leukemia 112% | OVCAR-8 ovarian 106% | OVCAR-5 ovarian 97.8% | OVCAR-4 ovarian 107% | SK-OV-3 ovarian 112% | OVCAR-3 ovarian 103% | HS 578T breast 140% | NCI/ADR-RES ovarian 110%

Cn1c2ccccc2c2nnc(NCCCCO)nc21
inactive: SK-MEL-2 melanoma 108% | EKVX NSCLC 76.3% | SN12C renal 94.3% | UO-31 renal 68.4% | TK-10 renal 123% | ACHN renal 87.2% | CAKI-1 renal 66.4% | A498 renal 105% | CCRF-CEM leukemia 107% | MOLT-4 leukemia 97.7% | RPMI-8226 leukemia 69.6% | OVCAR-8 ovarian 100% | OVCAR-5 ovarian 86.5% | OVCAR-4 ovarian 94.6% | SK-OV-3 ovarian 86.5% | IGROV1 ovarian 57.8% | OVCAR-3 ovarian 88.6% | HS 578T breast 81.6% | NCI/ADR-RES ovarian 94.3%

O=C(NC1CCCCC1)c1ccc(Cl)cc1
inactive: SK-MEL-2 melanoma 115% | EKVX NSCLC 98.5% | SN12C renal 103% | UO-31 renal 94.7% | TK-10 renal 102% | ACHN renal 104% | CAKI-1 renal 102% | A498 renal 82.4% | CCRF-CEM leukemia 98.4% | SR leukemia 103% | RPMI-8226 leukemia 105% | OVCAR-8 ovarian 105% | OVCAR-5 ovarian 99.5% | OVCAR-4 ovarian 108% | SK-OV-3 ovarian 114% | IGROV1 ovarian 103% | OVCAR-3 ovarian 102% | HS 578T breast 106% | NCI/ADR-RES ovarian 101%

CCCCn1cnc2c(=O)[nH]cnc21
inactive: SK-MEL-2 melanoma 107% | EKVX NSCLC 97.9% | SN12C renal 105% | UO-31 renal 94.7% | TK-10 renal 109% | ACHN renal 89.7% | CAKI-1 renal 98.4% | A498 renal 108% | CCRF-CEM leukemia 96.7% | MOLT-4 leukemia 96.2% | RPMI-8226 leukemia 108% | OVCAR-8 ovarian 115% | OVCAR-5 ovarian 98.7% | OVCAR-4 ovarian 113% | SK-OV-3 ovarian 104% | IGROV1 ovarian 115% | OVCAR-3 ovarian 113% | HS 578T breast 115% | NCI/ADR-RES ovarian 113%

Nc1c(Br)cc(O)c2c1C(=O)c1ccccc1C2=O
inactive: SK-MEL-2 melanoma 55.4% | EKVX NSCLC 96.6% | SN12C renal 80.9% | UO-31 renal 85.1% | TK-10 renal 91.1% | ACHN renal 97.1% | CAKI-1 renal 83.8% | A498 renal 76.4% | CCRF-CEM leukemia 56.5% | MOLT-4 leukemia 50.1% | RPMI-8226 leukemia 84% | OVCAR-8 ovarian 55.6% | OVCAR-5 ovarian 112% | OVCAR-4 ovarian 87.4% | SK-OV-3 ovarian 109% | IGROV1 ovarian 56.3% | OVCAR-3 ovarian 96.2% | HS 578T breast 88.8% | NCI/ADR-RES ovarian 89.6%

CCCCN(C=S)CCCC
inactive: SK-MEL-2 melanoma 91.8% | EKVX NSCLC 103% | SN12C renal 97.5% | UO-31 renal 93.5% | TK-10 renal 98.4% | ACHN renal 95.7% | CAKI-1 renal 95.2% | A498 renal 91.4% | CCRF-CEM leukemia 95.7% | SR leukemia 91.9% | RPMI-8226 leukemia 101% | OVCAR-8 ovarian 95% | OVCAR-5 ovarian 102% | OVCAR-4 ovarian 112% | SK-OV-3 ovarian 88.6% | IGROV1 ovarian 107% | OVCAR-3 ovarian 108% | HS 578T breast 97.1% | NCI/ADR-RES ovarian 107%

Oc1ccc2ccccc2c1CN1CCOCC1
inactive: SK-MEL-2 melanoma 103% | EKVX NSCLC 113% | SN12C renal 107% | UO-31 renal 74.6% | TK-10 renal 123% | ACHN renal 103% | CAKI-1 renal 94.6% | A498 renal 112% | CCRF-CEM leukemia 95.3% | MOLT-4 leukemia 99.6% | RPMI-8226 leukemia 97.5% | OVCAR-8 ovarian 105% | OVCAR-5 ovarian 113% | OVCAR-4 ovarian 108% | SK-OV-3 ovarian 104% | IGROV1 ovarian 106% | OVCAR-3 ovarian 120% | HS 578T breast 112% | NCI/ADR-RES ovarian 113%
